Screening data as filed in PubChem.
Hits are enriched below; roughly 1.3% of the tested compounds scored in any of these assays.
LYPLA2 inh: blocks human lysophospholipase 2, a PME1 counter-screen; O95372; recombinant LYPLA2, FP-Rh probe fluorescence polarization; inhibition, % at 5.9 µM; hit rate 0.38% among 320,000;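 active = inhibition above the screen-wide mean plus 3 SD, limit set per campaign, cut at about 26% in these data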;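 note: 0% = LYPLA2 with DMSO and 100% = wells lacking LYPLA2 enzyme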
Target sequence (O95372 whole entry, looked up): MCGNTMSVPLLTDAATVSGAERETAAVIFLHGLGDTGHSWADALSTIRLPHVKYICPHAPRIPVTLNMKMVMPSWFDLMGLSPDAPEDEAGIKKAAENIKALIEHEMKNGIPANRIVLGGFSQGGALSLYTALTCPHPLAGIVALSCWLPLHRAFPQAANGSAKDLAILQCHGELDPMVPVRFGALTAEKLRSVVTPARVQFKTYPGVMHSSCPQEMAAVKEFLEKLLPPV
EBNA-1 inh: blocks EBNA-1 binding to DNA; EBNA-1 DNA binding, fluorescence polarization; inhibition, % at 14.8 µM; hit rate 0.34% among 300,000; in the data active = inhibition above about 28%
PREPL inhibitor: inhibitors of human prolyl oligopeptidase-like enzyme PREPL | Q4J6C6 | recombinant PREPL, fluorescence polarization activity-based probe | inhibition, % at 5.96 µM | hit rate 0.68% among 320,000; in the data active = inhibition above about 43%;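 note: 0% = enzyme with DMSO and 100% = wells lacking enzyme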
LYPLA1 counter: blocks human lysophospholipase 1, a PME1 counter-screen; O75608; recombinant LYPLA1, FP-Rh probe fluorescence polarization; inhibition, % at 5.9 µM; hit rate 0.16% among 320,000; AID 2174;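 active = inhibition above the mean of all tested compounds plus 3 SD, set per campaign, cut at about 14% in these data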;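 note: inhibitors block serine hydrolase probe labeling of LYPLA1 so polarization falls; 0% = enzyme with DMSO and 100% = wells lacking LYPLA1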
Target sequence (O75608 whole entry, looked up): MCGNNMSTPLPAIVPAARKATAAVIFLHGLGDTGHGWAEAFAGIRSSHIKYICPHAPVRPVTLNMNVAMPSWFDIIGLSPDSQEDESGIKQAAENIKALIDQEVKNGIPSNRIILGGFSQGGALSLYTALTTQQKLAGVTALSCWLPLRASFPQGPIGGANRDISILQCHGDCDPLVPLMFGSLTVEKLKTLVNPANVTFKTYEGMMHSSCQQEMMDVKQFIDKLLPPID
ZTA counter: blocks Epstein-Barr virus ZTA, an EBNA-1 counter-screen; P03206; ZTA-DNA binding, fluorescence polarization; inhibition, % at 11 µM; hit rate 0.15% among 320,000; in the data active = inhibition above about 33%
Target sequence (P03206 whole entry, looked up): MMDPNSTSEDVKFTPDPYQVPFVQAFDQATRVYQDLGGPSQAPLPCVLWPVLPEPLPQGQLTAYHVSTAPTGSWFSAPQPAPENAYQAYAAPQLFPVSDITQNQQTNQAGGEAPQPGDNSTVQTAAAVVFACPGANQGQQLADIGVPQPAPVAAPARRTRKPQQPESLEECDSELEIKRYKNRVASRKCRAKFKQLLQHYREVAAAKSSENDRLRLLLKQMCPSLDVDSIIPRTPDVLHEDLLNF
EBNA-1 inh conf: EBNA-1 (EBV) inhibition, confirmation. Recombinant EBNA-1 DBD, Cy5-DNA fluorescence polarization. inhibition, % at 14.8 µM. shares compounds with EBNA-1 inh. hit rate 35% among 830;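 active = mean inhibition across replicates above a set limit taken from the earlier primary screen, cut at about 28% in these data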;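 note: plate controls were EBNA-1 protein with DMSO for no effect and wells lacking EBNA-1 for full effect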
ZTA counter trip: blocks Epstein-Barr virus ZTA in triplicate, EBNA-1 counter-screen; inhibition, % at 11.1 µM; Zta-ZRE DNA binding, Cy5 fluorescence polarization; shares compounds with EBNA-1 inh; 830 tested, under 10 active;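 active = mean inhibition over triplicates above a set limit taken from the primary EBNA-1 screen, cut at about 37% in these data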;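 note: purified full length Zta protein with Cy5 labeled ZRE DNA probe; 0% = Zta with DMSO and 100% = wells lacking Zta protein; inhibitors lower polarization by freeing the labeled DNA probe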
Starred values were filed as active, the others as inactive; · = not tested or not shown.

SMILES | LYPLA2 inh | EBNA-1 inh | PREPL inhibitor | LYPLA1 counter | ZTA counter | EBNA-1 inh conf | ZTA counter trip
Cc1cccc(C(=O)N/N=C/c2ccc(OC3CSC3)cc2)c1 | 11.3 | 35.1* | 2.8 | 1.5 | 4.0 | 4.2 | -3.8
CC(=O)c1ccc(-c2ccc(/C=C(/Sc3n[nH]c(C)n3)C(=O)O)o2)cc1 | 4.1 | 4.4 | 11.8 | 9.1 | 16.8 | · | ·
Cc1ccc(C(=O)CSc2nc(C)cc(SCc3nnc(-c4ccccc4)o3)n2)cc1 | 3.9 | 27.5* | -18.8 | -0.5 | -6.4 | 22.9 | 9.5
COc1cc(C(=O)Nc2cccc(-c3nc4cc(C)ccc4o3)c2C)cc(OC)c1OC | -2.4 | 37.3* | -2.6 | -0.9 | 6.7 | 24.6 | 4.8
Cc1c(Cl)cccc1NC(=O)c1ccc(OCC(=O)NCc2ccccc2)cc1 | 2.6 | 33.1* | -2.5 | -0.5 | -1.6 | 44.5* | 14.3
COc1ccc(CNC(=S)N2CCN(S(=O)(=O)c3cccc(F)c3)CC2)cc1 | 0.5 | 39.8* | 15.0 | 0.2 | 2.1 | 73.4* | 6.5
COc1ccc(Nc2nc(NCc3ccco3)nc(N)c2[N+](=O)[O-])cc1 | -0.2 | 39.0* | 6.7 | 3.1 | 17.1 | 12.1 | 1.1
Cc1ccc(NC(=O)CCCN2C(=O)c3cccc4cccc(c34)C2=O)cc1 | 2.2 | 55.4* | 1.3 | -0.2 | 11.6 | 9.2 | 7.5
O=C(OCc1nnc(-c2ccc([N+](=O)[O-])cc2)o1)C1CCN(C(=O)c2ccc(F)cc2)CC1 | 7.4 | · | 13.0 | -2.6 | -0.6 | · | ·
C#CCOCCOCCOCCNc1nc(N2CCN(C(=O)CCCCCCCCCCNC(=O)[C@H](CCCCN)n3cc(CCO)nn3)CC2)nc(N2CCN(C(=O)CCCCCCCCCCNC(=O)[C@H](CCCCN)n3cc(CCCC(=O)O)nn3)CC2)n1 | 2.9 | 3.5 | 28.4 | 2.2 | 18.6 | · | ·
CCOC(=O)C1(CC2CCCCO2)CCN(C(=O)Nc2ccc(C)c(C)c2)CC1 (stereo not drawn) | -5.6 | -6.2 | 9.5 | -0.7 | 3.6 | · | ·
CSc1cccc(CN2CCC(Oc3cccc(C(=O)N4CCCC4)c3)CC2)c1 | 9.0 | -6.7 | 19.5 | 1.8 | -3.0 | · | ·
CCC(=O)Nc1nnc(SCC(=O)c2ccc3c(c2)Cc2ccccc2-3)s1 | -1.3 | 31.1* | -3.1 | -3.3 | 5.9 | 21.1 | 0.8
CCN1CCN(C(=O)C2CCCN(S(=O)(=O)c3cccc4nsnc34)C2)CC1 (stereo not drawn) | 4.5 | -7.4 | 0.6 | 3.4 | -0.5 | · | ·
COc1ccc(-n2c(C)c3c(OC)cccc(=O)c3c2C)cc1 | -1.5 | 7.2 | 25.6 | 2.4 | 12.8 | · | ·
CC(C)CC(=O)O/N=C1\C(=O)N(c2ccccc2)c2ccccc21 | -0.6 | -7.4 | -5.5 | -4.6 | 8.4 | · | ·
O=C(NCCc1c[nH]c2ccccc12)C1CCC(Cn2c(=S)[nH]c3ccccc3c2=O)CC1 (stereo not drawn) | -13.2 | 28.1* | -7.4 | -18.3 | 15.3 | 7.1 | -5.5
CCCCn1c(N)c(N(CCC(C)C)C(=O)CC2CCCC2)c(=O)[nH]c1=O | -3.9 | -10.5 | 7.5 | -0.4 | 6.3 | · | ·
Cc1ccccc1NC(=O)Cc1nc(COC(=O)c2cc(Cl)ccc2O)cs1 | 3.6 | 32.7* | 4.7 | 0.0 | -7.0 | 10.5 | 5.2
CN(C)Cc1c(O)ccc2occ(C(=O)c3ccccc3)c12 | -2.4 | -1.0 | 5.5 | 0.1 | -2.9 | · | ·
O=C(NNC(=O)c1ccc(NC(=O)c2ccccc2)cc1)c1ccc(F)cc1 | -1.7 | 66.9* | -7.1 | -2.1 | 4.7 | 103.2* | 4.0
CCCC(=O)Nc1ccc2nc(SCC(=O)Nc3ccc(N4CCOCC4)c(Cl)c3)sc2c1 | -13.4 | 66.8* | -3.7 | -13.2 | 15.7 | 71.3* | 3.7
O=C(N/N=C/c1ccc(O)cc1)c1nc(-c2ccccc2)n(-c2ccccc2)n1 | -0.6 | 30.8* | 9.4 | -2.3 | 1.0 | 31.1* | -4.9
CCc1ccc2nc(SCC(=O)N3CC(=O)Nc4ccccc43)c(C#N)cc2c1 | 1.3 | 1.6 | -6.7 | -0.8 | -8.4 | · | ·
COc1ccc(NC(=O)Nc2ccc3c(c2)C(=O)N([C@H](C)CO)C[C@H](C)[C@@H](CN(C)C(=O)Nc2c(C)noc2C)O3)cc1 | · | · | 0.5 | · | · | · | ·
SMILES | LYPLA2 inh | EBNA-1 inh | PREPL inhibitor | LYPLA1 counter | ZTA counter | EBNA-1 inh conf | ZTA counter trip
O=C1[C@H]2[C@@H](c3ccc(F)cc3)N3C(=O)N(c4cccc(F)c4)C(=O)[C@@]3(Cc3ccccc3)[C@H]2C(=O)N1C1CCCCC1 | -8.6 | 80.7* | 10.7 | -4.4 | 5.8 | 9.2 | -14.8
COc1cc(/C=N/NC(=O)COc2c(C)cc([N+](=O)[O-])cc2C)ccc1OC(=O)c1ccccc1Br | -7.7 | -2.7 | 13.9 | -5.8 | -4.2 | · | ·
Cc1nc(Nc2ccc(Cl)cc2)c2oc3ccccc3c2n1 | -3.9 | -0.5 | 12.9 | -7.1 | -0.7 | · | ·
CCCOC(=O)c1cccc(NC(=O)COc2ccc([N+](=O)[O-])cc2)c1 | 16.3 | 109.0* | -0.5 | -2.2 | 3.7 | 6.5 | 3.7
COc1cccc(OC)c1C(=O)Nc1nc2cc3c(cc2s1)OCO3 | 0.5 | 33.3* | 6.3 | -2.6 | -3.2 | 59.8* | 7.1
CC1CCCN(CCCNC(=O)C2CC(=O)N(CCc3ccccc3)C2)C1 (stereo not drawn) | 0.5 | -9.6 | 13.0 | -0.3 | -34.9 | · | ·
COc1ccc(NC(=O)Nc2ccccc2F)cc1Cl | 6.2 | 88.8* | 3.7 | -2.7 | -22.1 | 22.1 | 13.6
O=C1[C@H]2[C@@H](c3ccc(F)cc3)N3C(=O)N(c4cccc(Br)c4)C(=O)[C@@]3(Cc3ccccc3)[C@H]2C(=O)N1C1CCCCC1 | -9.8 | 10.1 | -5.0 | -6.2 | 4.2 | · | ·
Cc1nc(Nc2cccc(Cl)c2)c2oc3ccccc3c2n1 | -29.2 | 28.5* | 2.9 | -30.3 | 4.3 | -4.0 | 11.1
NS(=O)(=O)c1ccc(NC(=O)COC(=O)/C(=C/c2cccs2)c2cccs2)cc1 | -24.8 | 63.8* | -78.1 | -17.6 | 9.9 | 59.8* | 12.8
c1cc2ccc3ccc(-n4cnnn4)c4ccc(c1)c2c34 | -18.1 | 34.4* | -12.3 | -4.1 | 27.4 | 35.5* | 22.4
COc1ccccc1NC(=O)Cn1nnc(-c2ccccc2NC(=O)c2cccs2)n1 | -15.0 | -7.0 | -5.8 | 2.4 | -23.5 | · | ·
Cc1ccc(NC(=O)c2sc3ncn(CC(=O)N4CCN(c5ccccn5)CC4)c(=O)c3c2C)cc1Cl | -37.3 | 30.8* | 10.7 | -15.6 | -12.6 | -3.4 | -0.9
CCOC(=O)C1CCCN(S(=O)(=O)Cc2ccc(Cl)cc2)C1 (stereo not drawn) | -0.2 | -11.7 | -17.7 | -0.1 | -0.5 | · | ·
CNC(=S)N(CCc1c(C)[nH]c2ccccc12)Cc1cccnc1 | 3.0 | -3.4 | -7.3 | -0.6 | -2.0 | · | ·
c1ccc(-c2ccc(C3=Nn4c(nnc4-c4cc(-c5ccccc5)n[nH]4)SC3)cc2)cc1 | -38.4 | 33.1* | -40.1 | -22.4 | 12.2 | 52.4* | 24.4
COc1ccc(C(=O)OCc2csc(C)n2)c(O)c1 | -2.2 | 0.2 | 3.6 | -1.3 | 5.6 | · | ·
CCc1cc(C(=O)N(C)CC(=O)N(CC(C)C)c2c(N)n(CC(C)C)c(=O)[nH]c2=O)sc1C | 1.0 | 8.9 | -1.2 | 0.5 | 3.3 | · | ·
COc1ccc(OC)c(NC(=O)c2cc3n(n2)C(C(F)(F)F)CC(c2ccc4c(c2)OCO4)N3)c1 (stereo not drawn) | -3.3 | -5.5 | 42.9 | -2.3 | -27.8 | · | ·
Cc1ccc(N2C(=O)CC(N(CCc3ccccc3)C(=S)Nc3ccc(N(C)C)cc3)C2=O)cc1 (stereo not drawn) | -14.5 | 56.8* | 8.8 | -5.1 | 10.5 | 17.9 | -2.6
CCC(C)(C)C1CCC(NC(=O)c2ccc(S(=O)(=O)N3CCOCC3)cc2)CC1 (stereo not drawn) | 4.0 | · | 7.9 | 0.5 | -10.2 | · | ·
CCCc1cc2c(cc1NC(=O)c1ccc(Br)cc1)OCO2 | -1.1 | 33.4* | 11.9 | 4.7 | -3.0 | 0.3 | -8.0
NS(=O)(=O)c1ccc(NC(=O)/C=C/c2ccc3c(c2)OCO3)cc1 | -0.1 | 43.8* | -2.9 | -2.7 | 32.5 | 13.7 | 13.4
